The values that follow come from PubChem BioAssay AID1671192 (National Center for Advancing Translational Sciences (NCATS), 2021).

Records with an inconclusive call do not appear. Activity calls are given as the source filed them. Calls come from the whole dose curve; as a rule, active = well fitted curve in the direction sought with a large enough effect; inconclusive = small, poorly fitted or top-dose-only effect, or another doubt; inactive = no such curve, though single readings can be large or run the other way.

In this assay the target is Polyunsaturated fatty acid lipoxygenase ALOX15 (Homo sapiens) (UniProt P16050). The experiment in a line: Counterscreen qHTS for inhibitors of human arachidonate 12S-lipoxygenase (ALOX12): ALOX15 Assay. To be noted: purified ALOX15 enzyme activity; series mostly up to 110 µM. In outline: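 Xylenol orange–ferric complex formation, read as the 573 nm to 405 nm absorbance ratio, tracks product from 50 uM arachidonic acid turned over for 30 min at RT. Enzyme is 40 nM ALOX15, pH 7.5 HEPES buffer, compound-preincubated 15 min.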
Chain of Polyunsaturated fatty acid lipoxygenase ALOX15 (Homo sapiens) (P16050 whole entry, looked up): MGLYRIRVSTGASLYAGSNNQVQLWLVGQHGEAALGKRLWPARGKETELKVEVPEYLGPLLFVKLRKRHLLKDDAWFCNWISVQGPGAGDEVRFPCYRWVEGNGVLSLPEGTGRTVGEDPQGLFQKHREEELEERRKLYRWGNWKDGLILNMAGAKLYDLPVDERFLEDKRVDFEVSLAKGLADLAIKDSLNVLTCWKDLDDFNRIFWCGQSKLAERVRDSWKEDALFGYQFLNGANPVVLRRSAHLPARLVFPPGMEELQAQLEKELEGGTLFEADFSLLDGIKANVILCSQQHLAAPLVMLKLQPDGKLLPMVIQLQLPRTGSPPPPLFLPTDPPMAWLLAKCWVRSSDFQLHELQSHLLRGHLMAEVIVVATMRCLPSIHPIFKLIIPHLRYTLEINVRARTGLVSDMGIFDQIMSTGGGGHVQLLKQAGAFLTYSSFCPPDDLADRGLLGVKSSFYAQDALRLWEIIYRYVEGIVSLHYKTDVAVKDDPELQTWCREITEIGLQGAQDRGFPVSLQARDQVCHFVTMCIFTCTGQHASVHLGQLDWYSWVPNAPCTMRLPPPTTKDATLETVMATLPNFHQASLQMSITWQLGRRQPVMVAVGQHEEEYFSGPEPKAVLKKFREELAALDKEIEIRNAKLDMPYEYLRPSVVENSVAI
(A counterscreen serves to expose hits that act by an unwanted route or on another target.)
As for `CCCC(=O)N1Cc2ccccc2CC2(CCN(Cc3ccc(O)cc3)C2)C1` (stereo not drawn), the molecule was classed as inactive. The entry for `Cn1ncc2c(C(=O)NCCc3ccc(Cl)cc3)cc(-c3ccc([S+](C)(=O)[O-])cc3)nc21` is “inactive”; for `O=C1NCc2ccccc2CC12CCN(Cc1ccccc1F)C2` (stereo not drawn) it is “inactive”. With `CNCc1ccc(F)cc1` the entry was “inactive”; with `O=C(N1CCOCC1)N1CCN(c2ccc(Cl)nn2)C(=O)C1`, “inactive”. The entry for `CC(C)NC(=O)NC1CC2(CCN(Cc3ccc(O)cc3)CC2)c2ccccc21` (stereo not drawn) is “inactive”; for `COc1ccccc1CNc1ncnc2c1CN(C1CCCNC1)C(=O)CN2C` (stereo not drawn) it is “inactive”; for `CN1CC(=O)N(C2CCNC2)Cc2c(NCC3CCCCC3)ncnc21` (stereo not drawn) it is “inactive”. With `CSc1ccc(-c2ccc(C=O)cc2)cc1`, the result was inactive. For `CC(=O)NC1CC2(CCN(C(=O)Cc3cnc[nH]3)CC2)c2ccccc21` (stereo not drawn), the molecule was called inactive. The entry for `COc1cc(CN2CCC3(Cc4ccccc4CNC3=O)C2)cc(OC)c1` (stereo not drawn) is “inactive”; for `O=C1NCc2ccccc2CC12CCN(Cc1ccccc1Cl)C2` (stereo not drawn) it is “inactive”. With `N#Cc1ccc(CN2CC(Oc3ccc(F)cc3F)C2)cc1` the entry was “inactive”; with `O=C(C1CCCC1)N1Cc2ccccc2CC2(CCN(Cc3cccnc3)C2)C1` (stereo not drawn), “inactive”. On to `O=C1NCc2ccccc2CC12CCCN2Cc1ccc(Cl)s1` (stereo not drawn), for which the outcome was inactive. With `COC(=O)CNC(=O)C1CCc2nnc(CNC(=O)c3cccnc3)n21` (stereo not drawn) the entry was “inactive”; with `CN1CC(=O)N(C2CCNC2)Cc2c(NCC3(O)CCCCC3)ncnc21` (stereo not drawn), “inactive”. In the case of `NCc1ccc(-c2cccc(C(F)(F)F)c2)cc1`, the result was inactive.

`O=C(c1ccc(C(F)(F)F)cc1)N1CCCC2(CC(c3ccccc3)=NO2)C1` (stereo not drawn): the call was inactive. The entry for `O=C(c1ccccc1)N1CCC2(CC1)C(=O)NCN2C(=O)Cc1ccccc1` is “inactive”; for `COc1ccc(OC2CN(Cc3ccc(F)cc3)C2)cc1` it is “inactive”. On to `O=C(c1cc(C2CC2)nc2onc(C3CCCN3)c12)N1CCC(F)CC1` (stereo not drawn), for which the outcome was inactive.

In the case of `COc1cccc([S+](=O)([O-])N2CC(Oc3ccc(F)c(F)c3)C2)c1`, the outcome was inactive.

For the molecule `COc1ccc(-c2nc(C3CC3)nc3c2CCN(Cc2ccc(C#N)cc2)CC3)cc1`, the molecule was called inactive.

Take `O=C(O)CCCC(=O)N1Cc2ccccc2CC2(CCCCN2CCc2ccccc2)C1` (stereo not drawn): the outcome was inactive. With `O=C(c1cc(C2CC2)nc2onc(C3CCCN3)c12)N1CCOCC1` (stereo not drawn) the entry was “inactive”; with `O=C(NCC(F)(F)F)c1cc(C2CC2)nc2c1c(C1CCCN1)nn2-c1ccccc1` (stereo not drawn), “inactive”; with `CCc1nc2c(c(-c3ccc(OC)cc3)n1)CCN(Cc1cccc3ccccc13)CC2`, “inactive”. With `COc1ccc(CNc2ncnc3c2CN(C2CCCNC2)C(=O)CN3C)cc1OC` (stereo not drawn) the entry was “inactive”. For `Cc1ccc(CCN2CCC3(Cc4ccccc4CNC3=O)C2)cc1` (stereo not drawn), the outcome was inactive. In the case of `Cc1ccc(CN2CCCC23Cc2ccccc2CNC3=O)cc1` (stereo not drawn), the molecule was classed as inactive.

Take `CC(=O)NCCC(=O)N1Cc2ccccc2CC2(CCN(CC3CCNC3)CC2)C1` (stereo not drawn): the call was inactive. On to `CC(=O)N1CCC(c2nnc3n2CCNC3)CC1`, for which the result was inactive. For `CCC(=O)N1Cc2ccccc2CC2(CCN(Cc3ccncc3)CC2)C1`, the molecule was classed as inactive.

In the case of `C/C(=C\c1ccccc1)CN1CCCC12Cc1ccccc1CNC2=O` (stereo not drawn), the outcome was inactive.

As for `C[S+](=O)([O-])N1CC2ON=C(C(=O)NCCc3ccc(Cl)cc3)C2C1` (stereo not drawn), the molecule was called inactive. The entry for `CCCN1CCC2(Cc3ccccc3CN(C(=O)Cc3ccc(O)cc3)C2)C1` (stereo not drawn) is “inactive”; for `CC(C)CNC(=O)c1cc(C2CC2)nc2onc(C3CCNCC3)c12` it is “inactive”.
